IMPase Li cell: qHTS Assay for Identifying the Cell-Membrane Permeable IMPase Inhibitors: Potentiation with Lithium; CHO-M1 cells, IP1 TR-FRET (IP-One), carbachol + lithium; Potency, µM (top dose mostly 59.4 µM), for the others: top-dose activity, negative = IMPase inhibition, actives largely listed as inhibitors; 210,000 compounds, 0.35% hits; AID 1457, 2008;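 note: IP1 builds up when IMPase is blocked and the TR-FRET signal falls; potency is the fitted concentration of half-maximal effect; plate controls were basal vehicle for no effect and high inhibitor control for full effect; nearly all actives have a fitted effect of over 50% in size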
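Concentration–response in CHO-M1 cells, lithium-potentiated; 30 min at 37C. IP1 detected by competitive TR-FRET after 10 min lysis at RT. Hill-fitted AC50.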
IMPase cell inh: qHTS Assay for Identifying the Cell-Membrane Permeable IMPase Inhibitors; 120,000 tested, under 10 active; inhibition (IP1 accumulation), % at 46.1 µM; CHO-M1 cells, IP1 accumulation, HTRF TR-FRET ratio; Inositol monophosphatase 1 (Rattus norvegicus), P97697; active = well fitted curve in the direction sought with a large enough effect in the signal ratio, not every such curve was filed as active; inconclusive = small, poorly fitted or top-dose-only effect, or a change in a side signal; inactive = no such curve, though single readings can be large or run the other way; the % refers to the signal ratio;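 note: cells stimulated with carbachol in lithium chloride buffer; plate controls were DMSO basal wells for no effect and reference inhibitor wells for full effect; higher means more IMPase inhibition seen as more IP1 and lower FRET ratio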
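CHO-M1, 2000 cells/well, cultured 16–30 h; cpd up to 46 uM; carbachol (50 uM solution, stimulation buffer w/ 50 mM LiCl, pH 7.4), 30 min 37C; IP-One TR-FRET, 10 min RT; Ex 320/Em 665, 620; Hill-fit AC50.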
NPSR antag: qHTS Assay for Antagonists of the Neuropeptide S Receptor: cAMP Signal Transduction; Q6W5P4; CHO-NPSR cells, cAMP TR-FRET, antagonist mode; Potency, µM (doses to about 38.3 µM), without a hit: at the highest dose activity change, negative = inhibition, actives largely listed as inhibitors; 220,000 compounds, 1% hits; AID 1461, 2008; note: potency is the fitted concentration of half-maximal effect; % is set by controls: 0 for no effect and ±100 for the full control effect; nearly all actives have a fitted effect of over 50% in size
Target sequence (Q6W5P4 whole entry, looked up): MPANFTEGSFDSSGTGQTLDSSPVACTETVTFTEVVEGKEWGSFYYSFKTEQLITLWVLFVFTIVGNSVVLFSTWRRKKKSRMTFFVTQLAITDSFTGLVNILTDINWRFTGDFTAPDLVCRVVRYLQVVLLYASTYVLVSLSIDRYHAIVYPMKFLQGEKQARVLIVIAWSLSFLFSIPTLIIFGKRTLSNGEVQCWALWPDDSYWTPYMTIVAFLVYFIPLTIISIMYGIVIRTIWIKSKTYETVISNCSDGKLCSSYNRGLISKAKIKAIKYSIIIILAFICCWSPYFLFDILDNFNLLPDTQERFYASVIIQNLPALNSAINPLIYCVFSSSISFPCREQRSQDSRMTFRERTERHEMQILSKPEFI
HTT ATP protect: qHTS Multiplex Assay to Identify Dual Action Probes in a Cell Model of Huntington: Cytoprotection (ATP). 230,000 compounds, 0.14% hits. AID 1471, 2008. Potency, µM (top dose mostly 56.4 µM), inactives show cytoprotection (ATP increase), actives largely listed as activators. PC12 HTT-Q103 induced, cytoprotection, ATP luminescence, 40 h; note: potency is the fitted concentration of half-maximal effect; % of control where 0% means no effect; nearly all actives have a fitted effect of over 45% in size
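ATP quantification (ATPlite) reports survival of PC12 cells in which tebufenozide, 100 nM final, switches on Htt exon 1 with 103 glutamines linked to GFP; compounds are titrated.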
HttQ103 aggreg: qHTS Multiplex Assay to Identify Dual Action Probes in a Cell Model of Huntington: Aggregate Formation (GFP); 220,000 compounds, 1.1% hits; Potency, µM (doses to about 46.1 µM), for the others: top-dose activity change, negative = inhibition, hits mostly inhibitors; PC12 HttQ103-GFP aggregates, Acumen cytometry, 40 h; AID 1688, 2009; note: potency is the fitted concentration of half-maximal effect; % is set by controls: 0 for no effect and ±100 for the full control effect; nearly all actives have a fitted effect of over 60% in size
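Huntingtin Q103 exon 1–GFP aggregates in induced PC12 cells (100 nM tebufenozide) were quantified by cytometry from lysates, with compounds dosed in titration.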
LMNA splice mod: qHTS Assay for Modulators of Lamin A Splicing | Potency, µM (titrated, usually from 46.1 µM), for the others: top-dose ratio change, negative = inhibition, usual class: inhibitors | HeLa LMNA splicing GFP/RFP minigene ratio, 48 h | 200,000 compounds, 0.01% hits; active = well fitted inhibition curve with a large enough effect in the signal ratio, with a control signal flat, not every such curve was filed as active; inconclusive = small, poorly fitted or top-dose-only effect, or effect the other way, or a change in a side signal; the % refers to the signal ratio; note: potency is the fitted concentration of half-maximal effect; % is set by controls: 0 for no effect and ±100 for the full control effect
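S3 HeLa cells stably expressing lamin A-EGFP splicing minigene plus DsRed2, 600 cells/well, 48 h compound exposure at 37C. Laser-scanning cytometry; analysed as GFP (500-530 nm)/RFP (575-640 nm) total intensity ratio; 0.5% DMSO vehicle.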
* = called active by the depositor; ? = inconclusive; . = no result given; [ ] = another dose, or the depositor's remark. Shown are actives, neighbours in structure and some others; about 1.6% of the full set was active somewhere. Unless noted, calls come from the whole dose curve; as a rule, active = well fitted curve in the direction sought with a large enough effect; inconclusive = small, poorly fitted or top-dose-only effect, or another doubt; inactive = no such curve, though single readings can be large; an effect the other way counts as inactive or inconclusive.

SMILES | IMPase Li cell | IMPase cell inh | NPSR antag | HTT ATP protect | HttQ103 aggreg | LMNA splice mod
N#C/C(=N\Nc1cccc(C(F)(F)F)c1)C(=O)c1csc(-c2cccnc2)n1 | . | . | 10µM* | 11%[10 µM] | -20%[9.22 µM] | .
Cc1ccc(OCC(=O)N2CCN(C(=O)c3ccncc3)CC2)cc1 | -2% | . | -7% | . | 0.028µM* | .
COc1ccc(-c2cnc(N)nc2-c2ccc(OC)cc2O)cc1 | 0%[38.3 µM] | 6 | -24%[46.1 µM] | ? | 11µM* | 5%
Cc1ccc(OCCSCc2nnc(NC(=O)Nc3cccc(Cl)c3)s2)cc1 | 3% | . | -33% | . | 8.9µM* | ?
Cc1cc(=O)c2c(O)c3c(O)cc(O)c4c5c(O)cc(O)c6c(O)c7c(=O)cc(C)c8c1c2c(c34)c(c65)c78 | 13µM* | . | . | -96% | . | .
CCc1ccc(NC(=O)CSc2nc3cc(C(=O)OC)ccc3c(=O)n2Cc2ccco2)cc1 | -12%[38.3 µM] | ? | -1%[46.1 µM] | -2% | -1% | 5%
COc1cc(Cl)nn(-c2ccccc2)c1=O | -4% | . | 16% | 8%[10 µM] | 7% | ?
O=C(O)C1=C(CSc2nnnn2CS(=O)(=O)O)CS[C@@H]2[C@H](NC(=O)[C@H](O)c3ccccc3)C(=O)N12 | . | . | . | 2% | 19% | .
Nc1nccc(-c2cccs2)n1 | -12% | . | 26% | 10%[10 µM] | -20% | ?
COc1cc(C(=O)Oc2c(CN3CCOCC3)cc(Cl)c3cccnc23)cc(OC)c1OC | 14%[38.3 µM] | 2 | -26%[46.1 µM] | -67% | ? | ?
CC1(C)CC(NCCN2CCN(C3=CC(=C(C#N)C#N)CC(C)(C)C3)CC2)=CC(=C(C#N)C#N)C1 | 7% | . | -60% | -46% | -11% | .
Cc1noc(C)c1-c1cncnc1NCCN1CCOCC1 | 4% | . | . | -11% | . | 8%
CC1(C)CCC[C@]2(C)C3CC(=O)O[C@@]3(C)CC[C@H]12 (stereo not given in full) | 10% | -2 | . | 12%[1.9 µM] | . | .
Cc1c(Nc2cc(N3CCOCC3)c3nonc3c2[N+](=O)[O-])c(=O)n(-c2ccccc2)n1C | 4% | . | 3% | . | 17% | .
Cc1ccccc1NC(=S)N/N=C/C(C)c1ccccc1 (stereo not given) | 14% | . | -43% | 4.5µM* | -1% | 0%[46 µM]
Cc1oc(=O)c(NC(=O)c2cccc(Cl)c2)cc1C(=O)c1ccccc1 | 1%[38.3 µM] | 3 | 7.9µM* | 9% | -1% | ?
COc1ccc(CCNC(=S)N2CCC(Cc3ccccc3)CC2)cc1OC | 21% | . | -24% | -63% | 22µM* | ?
COCCCn1c(=N)c(C(=O)NCc2ccco2)cc2c(=O)n3cccc(C)c3nc21 | . | -1 | . | . | . | .
CCC(C(=O)NNC(=O)c1cnccn1)c1ccccc1 (stereo not given) | 3% | . | 16% | 2%[10 µM] | 7.9µM* | ?
COc1ccccc1NS(=O)(=O)c1cc(NC(=O)c2ccc(Cl)nc2)ccc1Cl | 14% | . | -4% | 33%[10 µM] | 25µM* | ?
COc1ccccc1CNCCCCCCNCCCCCCCCNCCCCCCNCc1ccccc1OC | 11% | 19 | 13µM* | -31% | . | ?
Cc1[nH]nc2c1/C(=N/O)CC(c1ccccc1)C2 (stereo not given) | -8%[38.3 µM] | 6 | -29%[46.1 µM] | -32% | 13µM* | 1%
Cc1ccc(/C=C2\SC(=S)N(Cc3ccccc3)C2=O)o1 | 4%[38.3 µM] | 1 | -11%[46.1 µM] | -11% | 16% | ?
O=C(Nc1ccccc1)N1CCCc2ccccc21 | 6% | -6 | -3%[46.1 µM] | -17%[10 µM] | -8% | 2%
COc1cc(C/C=C\c2ccccc2)c(OC)cc1O | 11% | . | . | -193% | . | .
Cc1cc(C)c2nc(N3CCN(C)CC3)c(C#N)cc2c1 | 28µM* | -20 | -15%[46.1 µM] | -18%[10 µM] | 13% | ?
CCOC(=O)C1(Cc2cccc(OC)c2)CCCN(C(=O)CCc2cccnc2)C1 (stereo not given) | 12% | . | 4% | -10%[10 µM] | -16%[9.22 µM] | 3%[46 µM]
COc1ccccc1NC(=O)CSc1c2c(nc3ccccc13)CCC2 | 14% | . | 23% | -5%[10 µM] | 35µM* | ?

Screening data deposited in PubChem BioAssay by National Center for Advancing Translational Sciences (NCATS).
